PubChem BioAssay (NCI)
This is part of a sample that, as a whole, favours compounds with a hit. Of some 83,000 tested, about 20% had one in any assay.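 For each line, cells grew in 96-well plates with the test compound present at a single concentration for 48 hours.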 A number with no mark means an inactive call. The source made the active and inactive calls. Rule for the calls: active = growth percent below 10; inactive = the rest.

Assays:
Test in all cases: NCI-60 one-dose screen, 48 h (100 = growth as untreated, 0 = no growth, -100 = all killed)
Details in all cases: 10 µM unless noted
NCI-H23 lung = test system: NCI-H23 lung
NCI-H226 lung = test system: NCI-H226 lung
NCI-H322M lung = test system: NCI-H322M lung
HOP-62 NSCLC = test system: HOP-62 NSCLC
NCI-H460 lung = test system: NCI-H460 lung
HOP-92 NSCLC = test system: HOP-92 NSCLC
NCI-H522 lung = test system: NCI-H522 lung
A549/ATCC NSCLC = test system: A549/ATCC NSCLC
786-0 renal = test system: 786-0 renal
COLO 205 colon = test system: COLO 205 colon

Row | SMILES | growth (NCI-H23 lung) | growth (NCI-H226 lung) | growth (NCI-H322M lung) | growth (HOP-62 NSCLC) | growth (NCI-H460 lung) | growth (HOP-92 NSCLC) | growth (NCI-H522 lung) | growth (A549/ATCC NSCLC) | growth (786-0 renal) | growth (COLO 205 colon)
1 | O=C(NCCNc1nccc(Nc2ccc(S(=O)(=O)Nc3ccccn3)cc2)n1)c1cccc([N+](=O)[O-])c1 | 97.4% | 98.7% | 106% | 99.2% | 104% | 102% | 82% | 94.8% | 98% | 110%
2 | NC(N)=NCCCCCNc1noc(Cc2c[nH]c3cc(Br)ccc23)n1 | 64% | 63.2% | 77.3% | 58.3% | 68% | 16.2% | 47.8% | 65.3% | 91.7% | 64.7%
3 | Nc1n[nH]c2ccc([C@H]3[C@@H]4C5CCC(C5)[C@@H]4c4c(ccc5[nH]ncc45)N3S(=O)(=O)C3CC3)cc12 (stereo not given in full) | 16.3% | -16.9% (active) | 38.6% | 41.1% | 5.9% (active) | 67.7% | 7.23% (active) | 17.1% | 31.3% | -0.398% (active)
4 | C#CCOc1cccc(Nc2ncnc3ccc(NC(=O)C=C)cc23)c1 | 65.4% | 61.8% | 2% (active) | 58.4% | 81.2% | 14.7% | 15.9% | 34.2% | 35.2% | 68.4%
5 | COc1ccc2cc1Oc1ccc(cc1)C[C@H]1c3c(cc4c(c3Oc3cc5c(cc3OC)CCN(C)[C@@H]5C2)OCO4)CCN1C | 75.9% | 87.4% | 56% | 115% | 59.4% | 52.6% | -18.8% (active) | 47.2% | 53.5% | 109%
6 | O=S(=O)(Nc1ccc(Cl)c(C(F)(F)F)c1)c1ccc(-c2cnc(C3CC3)o2)cc1 | 20.4% | 46.7% | 44.4% | 12.2% | 7.09% (active) | -18.5% (active) | -1.8% (active) | 8.92% (active) | 25.9% | 2.71% (active)
7 | COc1ccc2c(c1OC)CO[C@@H]2[C@H]1c2c(cc3c(c2OC)OCO3)CCN1S(=O)(=O)c1cn(C)cn1 | 32.9% | 73.6% | 48% | 30.9% | 6.13% (active) | 60.7% | 19.4% | 21.2% | 41.9% | 0.532% (active)
8 | O=C(Nc1ccc(OS(=O)(=O)c2ccc(F)cc2)cc1)C1CCCCCC1 | 83.6% | 94.3% | 106% | 98.6% | 95.5% | 83.4% | 81.2% | 92.5% | 96.6% | 64.6%
9 | CCN(CC)CCn1c2ccc(O)cc2c2sc3cc(O)ccc3c(=O)c21 | 25.8% | 68.2% | 30% | 38.4% | 8.46% (active) | 60.5% | 35.1% | 21.6% | 27% | 30.3%
10 | O=C(/C=C/c1ccco1)Nc1ncc(Cc2cccc(C(F)(F)F)c2)s1 | 22.4% | 33.2% | 30.4% | 1.31% (active) | -0.329% (active) | 64.3% | -15% (active) | 11.6% | 12.6% | -47.5% (active)
11 | C=C1C(=O)O[C@H]2[C@H]1CC/C(COC(=O)C(=O)c1cn(C)c3ccc(Cl)cc13)=C\CC[C@@]1(C)O[C@@H]21 | -60.1% (active) | -71.4% (active) | -68.9% (active) | -70.1% (active) | -69.8% (active) | -82.9% (active) | -65.8% (active) | -62.5% (active) | -97.6% (active) | -64.7% (active)
12 | NS(=O)(=O)c1ccccc1NC(=O)Nc1nc2ccccc2s1 | 90.8% | 91.5% | 98% | 96.1% | 103% | 99.1% | 91.9% | 101% | 98% | 109%
13 | CSc1nc(N)c(NS(=O)(=O)c2ccc(C(C)=O)cc2)c(=O)[nH]1 | 95.5% | 103% | 100% | 105% | 103% | 103% | 99.6% | 102% | 78.9% | 98.6%
14 | COCCn1cc(-c2nc(-c3cc4cccnc4[nH]3)cs2)c2cc(OC)ccc21 | 8.67% (active) | 28.8% | 21.2% | 13.4% | 7.21% (active) | 4.04% (active) | 41.6% | 24.8% | 28.5% | 49.4%
15 | O=C(Nc1nc(-c2ccc(Cl)cc2)nc2c1sc(=S)n2-c1ccccc1)C(F)(F)F | 49.2% | 23.7% | 49.4% | 9.09% (active) | 13.6% | -4.79% (active) | 25.2% | 19.5% | -72.1% (active) | 21%
